{"source": "PubChem BioAssay AID1478", "about": "(National Center for Advancing Translational Sciences (NCATS), 2009)", "note": "In all, about 200,000 compounds went through this assay and about 860 (0.43%) were called active. This excerpt belongs to a sample that is enriched for actives. A number with no mark means an inactive call. The call rests on the fitted dose curve; in most records, active means well fitted inhibition curve with a large enough effect; inconclusive means small, poorly fitted or top-dose-only effect; inactive means flat fitted curve, though single readings scatter. Potency means the concentration at half of the fitted maximal effect.", "data": [{"biological_target": "Cruzipain (Trypanosoma cruzi) (UniProt P25779)", "sequence (P25779 123-467 limits assumed)": "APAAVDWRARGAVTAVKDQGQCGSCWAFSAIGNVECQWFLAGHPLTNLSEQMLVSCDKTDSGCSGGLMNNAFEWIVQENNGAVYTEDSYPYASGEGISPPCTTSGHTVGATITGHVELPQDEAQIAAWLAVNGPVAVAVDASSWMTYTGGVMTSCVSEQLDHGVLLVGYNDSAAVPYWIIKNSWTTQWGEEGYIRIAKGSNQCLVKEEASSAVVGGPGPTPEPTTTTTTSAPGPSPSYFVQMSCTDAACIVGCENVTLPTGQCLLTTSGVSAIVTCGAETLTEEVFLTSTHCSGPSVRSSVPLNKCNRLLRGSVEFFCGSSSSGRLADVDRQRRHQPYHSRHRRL", "assay": "qHTS Assay for Promiscuous and Specific Inhibitors of Cruzain (with detergent); further: nearly all actives have a fitted effect of over 40% in size", "settings": "purified cruzain, Z-FR-AMC fluorescence, 0.01% Triton", "method": "Cruzain (3.4.22.51) is a cysteine protease from the tropical parasite Trypanosoma cruzi. Dual qHTS experiment was performed against the NCGC compound collection in order to 1) identify novel inhibitors of the enzyme and 2) profile the compound collection for promiscuous inhibitors operating via colloidal aggregation (by performing detergent-free and detergent-containing comparison screens). Cruzain was assayed by the use of fluorogenic coumarin-based substrate Z-FR-AMC: proteolytic cleavage releases AMC, whose fluorescence is measured at 360 nm excitation and 450 nm emission. Purified cruzain was supplied by the labs of Prof. James McKerrow and Brian Shoichet, UC San Francisco.\nThis assay had 0.01% Triton X-100 concentration. See also releated assay \"qHTS Assay for Promiscuous and Specific Inhibitors of Cruzain (without detergent)\" with 0.00005% Triton X-100.\nSee following references for additional details:\nAssay Provider: Shoichet, Brian; University of California, San Fancisco\nScreening Center PI: Austin, C.P.\nScreening Center: NIH Chemical Genomics Center [NCGC]\nBuffer: 100 mM Sodium Acetate, pH 5.5, 5 mM DTT, Triton X-100 concentration: 0.01%.\nBuffer in columns 3 and 4 as negative control (no enzyme).\nSubstrate solution: 2 uM final concentration of Z-FR-AMC (catalog number I-1160, Bachem) dispensed throughout the plate.\nEnzyme: 1.5 nM Cruzain final concentration in columns 1, 2, 5-48. Column 1 is neutral (100% activity). Column 2 contained titration of covalent inhibitor K11777, starting concentration 1 mM, then 1:2 dilution in duplicate).\nThree uL of enzyme or buffer were dispensed to 1536-well Greiner black solid bottom plates. Compounds and controls (23 nL) were transferred via Kalypsys PinTool. The plates were incubated for 15 min at room temperature, and then 1 uL of substrate solution was added to start the reaction. The plates were immediately transferred to and read 4 times every 30 seconds for 2 min on ViewLux High-throughput CCD imager (Perkin-Elmer) using 360 nm excitation and 450 nm emission fluorescence protocol. The fluorescence intensity difference between the third and the first time points (time lapse of 60 seconds) was used to compute reaction progress.", "units": {"max response, negative = inhibition": "%"}, "values": [{"smiles": "CCn1c(=N)c(C(=O)NCCCOC)cc2c(=O)n3cccc(C)c3nc21", "Potency": "31.6 µM (active)"}, {"smiles": "Cc1ccc(NC(=O)CSc2nnc3[nH]c(=O)cc(C)n23)cc1Cl", "max response, negative = inhibition": -1.01}, {"smiles": "O=C(/C=C/c1ccccc1)c1ccoc1", "max response, negative = inhibition": -1.4}, {"smiles": "Cc1ccc(Cn2c(CNC(=O)Cc3cccc(C)c3)nc3cccnc32)cc1", "max response, negative = inhibition": -1.98}, {"smiles": "COc1cc(Cl)c(NC(=O)C(NS(=O)(=O)c2cccs2)C(C)C)c(OC)c1", "note": "(stereo not given)", "max response, negative = inhibition": -0.797}, {"smiles": "CN(c1ccc(C(=O)NCc2ccccn2)cc1)S(C)(=O)=O", "max response, negative = inhibition": 1.59}, {"smiles": "Cc1ccc(SCCC(=O)OCC(=O)Nc2ncc(Cl)cc2Cl)cc1", "Potency": "25.1 µM (active)"}, {"smiles": "Cc1cc(C(=O)Nc2ccccc2N2CCOCC2)c2ccccc2n1", "max response, negative = inhibition": 7.98}, {"smiles": "COc1ccc(Cl)cc1NC(=O)CNc1ccccc1F", "max response, negative = inhibition": -7.98}, {"smiles": "CCc1ccc(N(CC)C(=O)CCn2cnc3onc(-c4ccc(F)cc4)c3c2=O)cc1", "max response, negative = inhibition": -2.73}, {"smiles": "COc1ccc(CNC(=O)c2cc3cccc(OC)c3oc2=O)cc1", "max response, negative = inhibition": -0.986}, {"smiles": "Cc1cccc(N2CCN(C(=O)CCn3c(=O)c4cccn4c4cccnc43)CC2C)c1", "note": "(stereo not given)", "max response, negative = inhibition": -4.9}, {"smiles": "O=C(NCc1ccccc1Cl)C1=Cc2cc(Br)ccc2OC1", "max response, negative = inhibition": -4.23}, {"smiles": "CCOc1ccc(-c2nonc2NC(=O)c2oc3ccc(C)cc3c2C)cc1OCC", "max response, negative = inhibition": -1.93}, {"smiles": "COc1ccc(OC)c(-n2nnc3c(sc4nc(C)c(Br)c(C)c43)c2=O)c1", "max response, negative = inhibition": -8.66}, {"smiles": "c1ccc(CSc2nnc(-c3ccco3)c(-c3ccco3)n2)cc1", "Potency": "14.1 µM (active)"}, {"smiles": "CC(C)Nc1nc(N(c2ccccc2)c2ccccc2)nc(-n2ccnc2)n1", "max response, negative = inhibition": 1.14}, {"smiles": "COc1ccc(-c2noc(-c3ccc(N4CCN(c5ccccc5)CC4)c([N+](=O)[O-])c3)n2)cc1OC", "max response, negative = inhibition": -4.6}, {"smiles": "CC(=O)c1nn(-c2ccc(OC(F)(F)F)cc2)nc1Nc1ccccc1", "max response, negative = inhibition": 1.04}, {"smiles": "O=C1CCCN1CCCNc1ncnc2c1[nH]c1ccccc12", "Potency": "15.8 µM (active)"}, {"smiles": "c1ccc(Nc2nc(N3CCOCC3)c3ccccc3n2)cc1", "Potency": "14.1 µM (active)"}, {"smiles": "Cc1ccc(C2C=C(c3ccc(Cl)cc3)Nc3nc(NC(=O)CCC(=O)O)nn32)cc1", "note": "(stereo not given)", "max response, negative = inhibition": 0.942}, {"smiles": "O=C(CC(c1cccs1)N1Cc2ccccc2C1=O)Nc1ccc(F)cc1F", "note": "(stereo not given)", "max response, negative = inhibition": -5.84}, {"smiles": "Cc1ccc(-c2onc(C)c2C)cc1S(=O)(=O)Nc1ccccn1", "max response, negative = inhibition": -0.474}, {"smiles": "COc1ccccc1NC(=O)CCC(=O)N1CC(C)Oc2ccc(C)cc21", "note": "(stereo not given)", "max response, negative = inhibition": -2.9}, {"smiles": "COc1ccc2[nH]c3c(c2c1)CCN(C(=O)CCC1CCCC1)C3c1ccc(F)cc1", "note": "(stereo not given)", "max response, negative = inhibition": 7.03}, {"smiles": "Cc1ccccc1CN1CCC(CNC(=O)c2c(C)oc3ncnc(N4CCCCC4)c23)CC1", "max response, negative = inhibition": 1.4}, {"smiles": "CCOC(=O)c1ccc(-n2c(CCC(=O)O)ccc2-c2ccccc2)cc1", "max response, negative = inhibition": -12}, {"smiles": "O=C(CCn1c(=S)[nH]c2ccccc2c1=O)NCCCN1CCCC1=O", "max response, negative = inhibition": 0.249}, {"smiles": "O=C(NCC1CCCO1)/C(=C\\c1ccco1)NC(=O)c1ccccc1", "note": "(stereo not given)", "max response, negative = inhibition": -1.92}, {"smiles": "Clc1ccccc1-c1cc(NCCN2CCOCC2)ncn1", "max response, negative = inhibition": 0.682}, {"smiles": "O=S(=O)(NCCc1nnc2ccc(SCc3ccc(Cl)cc3Cl)nn12)c1ccccc1", "max response, negative = inhibition": -7.61}, {"smiles": "CCOC(=O)N1CCN(C(=O)c2cc3c(ccc4ccccc43)oc2=O)CC1", "max response, negative = inhibition": -4.28}, {"smiles": "COc1ccc(Cn2ccn(CC(=O)Nc3cc(C)ccc3C)c(=O)c2=O)cc1", "max response, negative = inhibition": -6.93}, {"smiles": "Cc1ccccc1OCc1nc2c3cnn(-c4ccccc4F)c3ncn2n1", "max response, negative = inhibition": -0.812}, {"smiles": "COc1cc(NC(=O)CSc2nc3nc(C)c(Cc4ccc(C)cc4)c(C)n3n2)cc(OC)c1OC", "max response, negative = inhibition": -4.19}, {"smiles": "CCc1ccccc1NC(=O)c1cnn(-c2ccc(F)cc2)c1C1CCNCC1", "max response, negative = inhibition": -1.82}, {"smiles": "COC(=O)Cc1nc2ccccc2[nH]1", "max response, negative = inhibition": 8.1}, {"smiles": "N#Cc1nc(N)nc(N(c2ccccc2)c2ccccc2)n1", "Potency": "2.24 µM (active)"}, {"smiles": "CCn1c(=N)c(S(=O)(=O)c2ccc(F)cc2)cc2c(=O)n3ccccc3nc21", "Potency": "22.4 µM (active)"}, {"smiles": "Cc1ccccc1CSc1nc2c([nH]c3ccccc32)c(=O)n1C", "max response, negative = inhibition": -1.56}, {"smiles": "COc1ccc(CC(=O)NCCc2sc3nc(-c4ccc(OC)cc4)nn3c2C)cc1", "max response, negative = inhibition": -3.58}, {"smiles": "Cc1cc(-c2ccc(C)c(S(=O)(=O)N3c4ccccc4CC3C)c2)on1", "note": "(stereo not given)", "max response, negative = inhibition": -1.84}, {"smiles": "COc1cc(OC)c(NC(=O)c2cc(S(=O)(=O)N3CCCC3)cn2C)cc1Cl", "max response, negative = inhibition": -0.944}, {"smiles": "Cc1cccc(C(=O)NCCc2nc3ccccc3n2Cc2ccccc2Cl)c1", "Potency": "8.91 µM (active)"}]}]}
